The structures appear in SMILES notation. “And” between values parts separate entries of the source, which are not always exact repeats. Equal entries are not always repeated. Results filed as inconclusive are left out. Some compounds were tested as several samples or in several runs, with calls that do not always agree. The source made the active and inactive calls. How the source made its calls: active means hit-call score of the fitted dose curve at least 0.9, where 1 is the maximum; inconclusive means response in the unintended direction; inactive means score below 0.9.

A short description of the experiment: ACEA_ER_AUC_viability: ACEA Biosciences xCELLigence Real-Time Cell Analysis on Estrogen Receptor Agonism for Viability (AID 2283782).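 Further: continuous compound exposure with impedance area under curve over 80 h.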 How it is done:
ACEA_ER is a cell-based, single-readout assay that uses T47D, a human breast cell line, with measurements taken at 80 hours after chemical dosing in a 96-well plate, although TO2 (mc0.srcf) used a 384-well plate. Differences in plate size can be ignored given data normalization.ACEA_ER_AUC_viability is one of two assay component(s) measured or calculated from the ACEA_ER assay. It is designed to make measurements of real-time cell-growth kinetics, a form of growth reporter, as detected with electrical impedance signals by Real-Time Cell Electrode Sensor (RT-CES) technology.Data from the assay component ACEA_ER_AUC_viability was analyzed in the positive analysis fitting direction relative to DMSO as the negative control and baseline of activity. Using a type of growth reporter, loss-of-signal activity can be used to understand changes in the viability. Furthermore, this assay endpoint can be referred to as a secondary readout, because this assay has produced multiple assay endpoints where this one serves a viability function. To generalize the intended target to other relatable targets, this assay endpoint is annotated to the cell cycle intended target family, where the subfamily is cytotoxicity.
The xCELLigence system Multi-E-Plate stations were used to measure the time-dependent response to chemicals. Each compound was tested in an eight-point, 1:4 serial dilution series starting at a maximum final concentration of 100 uM. A maximum starting concentration of 0.5% DMSO was present in the 100 uM chemical samples and was diluted along with the test article dilution series. The screen was performed in biological duplicate using two separate, 96-well, E-Plates 96 for each dilution series (n = 2). Positive controls (MG132 and E2) and a negative control (assay media) were tested in quadruplicate on each testing plate. Then, 0.5% and 0.125% DMSO were tested in duplicates in each plate to serve as solvent controls for the 2 highest concentrations of testing compounds: 100 uM and 25 uM. Reference compounds were tested with 8 concentrations with 1:5 serial dilutions. All screening was carried out by ACEA Biosciences, Inc. (San Diego, CA). T-47D cells purchased from ATCC were maintained in RPMI1640 media supplemented with 10% characterized fetal bovine serum (FBS). Before screening, T-47D cells were preconditioned in assay medium: phenol red-free RPMI1640 supplemented with 10% charcoal-stripped FBS. Cells were then detached and seeded in E-Plates 96 in assay medium. After overnight monitoring of growth once every hour, compounds were added to […] cells and remained in the medium until the end of the experiment. Cellular responses were then recorded once every 5 min for the first 5 h, and once every hour for an additional 100 h.
In the case of `CC(C=O)Cc1ccc2c(c1)OCO2` (stereo not given), the compound was called inactive.
As for `O=[N+]([O-])c1cccc2ccccc12`, the compound was classed as inactive.
On to `c1ccc2sc(SNC3CCCCC3)nc2c1`, for which the AC50 is 85.5 µM (active).
On to `Brc1ccc(Br)cc1`, for which the result was inactive.
Turning to `O=c1[nH]c(=O)n(Cl)c(=O)n1Cl`, the compound was classed as inactive.
With `CCOC(=O)Cc1ccccc1`, the half-maximal activity concentration (AC50) is 50 µM (active).
Turning to `O=C(Cl)OCCOCCOC(=O)Cl`, the compound was classed as inactive.
Take `Cc1cc(Cl)ccc1N`: the AC50 is 80.8 µM (active) and 14.3 µM (active).
With `CCCCOC(=O)COC(=O)c1ccccc1C(=O)OCCCC`, the compound was classed as inactive.
Still for that read-out and setting: in the case of `Nc1nc(N)nc(Cl)n1` it was “inactive”.
Regarding `OC[P+](CO)(CO)CO`, the AC50 is 50 µM (active).
As for `CCCCC(CC)C(=O)Cl` (stereo not given), the compound was classed as inactive.
On to `Oc1c(Br)cc(Br)cc1Br`, for which the compound was called inactive.
`O=CCCl`: the concentration at half-maximal activity (AC50) was 10.3 µM (active).
For the compound `CCN(CC)C(=O)C(Cl)=C(C)OP(=O)(OC)OC`, the AC50 is 25.8 µM (active).
With `Cc1cc(Cl)ccc1OC(C)C(=O)O` (stereo not given), the result was inactive.
On to `CC[N+](CC)(CC)CC`, for which the call was inactive.
On to `C[N+](C)(C)Cc1ccccc1`, for which the compound was called inactive.
Consider `CCN(N=O)C(N)=O`, for which the compound was called inactive.
For `CCOP(=S)(OCC)OP(=S)(OCC)OCC`, the compound was called inactive.
Consider `Nc1ccc(N)cc1`, for which the AC50 is 49.8 µM (active).
As to `COc1ccc(N)cc1`, the concentration at half-maximal activity (AC50) is 52 µM (active) and the call was inactive.
In the case of `CNC(=O)O/N=C/C(C)(C)S(C)(=O)=O`, the call was inactive.
Consider `CCOC(=O)c1ccccc1S(=O)(=O)NC(=O)Nc1nc(Cl)cc(OC)n1`, for which the result was inactive.
As to `c1cc[c]([Sb]([c]2ccccc2)[c]2ccccc2)cc1`, the AC50 is 50 µM (active).
For the compound `CCC[CH2][Sn]([Cl])([Cl])[CH2]CCC`, the AC50 is 1.09 µM (active).
Regarding `Cc1ccccc1OP(=O)(Oc1ccccc1)Oc1ccccc1`, the concentration at half-maximal activity (AC50) is 62.9 µM (active).
On the same count and under the same terms, under `Cc1cccc(OP(=O)(Oc2cccc(C)c2)Oc2cccc(C)c2)c1` stands 17.3 µM (active).
Turning to `BrCCCCBr`, the outcome was inactive.
In the case of `N#CCCC(Br)(C#N)CBr` (stereo not given), the AC50 was 10.9 µM (active).
Same read-out and setting: in the case of `Cc1ccc(CCl)cc1` it was 40.7 µM (active).
Regarding `N#Cc1ccccc1Cl`, the compound was classed as inactive.
Turning to `c1ccc2c(c1)Oc1ccccc1O2`, the outcome was inactive.
As for `N#CCC#N`, the call was inactive.
`CC(C)(C)c1cc([N+](=O)[O-])cc(C(C)(C)C)c1O`: the AC50 is 24.3 µM (active).
Turning to `Nc1cccnc1`, the compound was classed as inactive.
As for `O=C(NC(=O)c1c(F)cccc1F)Nc1cc(Cl)c(OC(F)(F)C(F)C(F)(F)F)cc1Cl` (stereo not given), the AC50 was 50 µM (active).
As for `CCCSP(=S)(OCC)Oc1ccc(SC)cc1` (stereo not given), the call was inactive.
Regarding `CC(C)(C)c1ccccc1O`, the concentration at half-maximal activity (AC50) was 81.5 µM (active).

One may read the AC50 as the midpoint of the concentration-response curve, whichever way the signal moves.

For the origin of these results see PubChem BioAssay (EPA / NIEHS).
